ELG1 genotox – genotoxicity induction in ELG1-luciferase HEK293T cells; HEK293T ELG1-luciferase reporter, luminescence, 16 h; Potency, µM (top dose mostly 46 µM), without a hit: at the top dose activity change, positive = activation, most hits filed as activators; 1.3% of 330,000 active; AID 504466; also: % of control where 0% means no effect; nearly all actives have a fitted effect of over 60% in size
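Cells (2,000/well) expressing the ELG1-luciferase fusion are dosed by pin tool and kept 16 hr at 37 °C, 5% CO2. Signal comes from ONE-Glo luciferase reagent after 30 min at room temperature.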
Rab9 prom act – activates the Rab9 promoter; Huh7 Rab9 promoter-luciferase reporter, luminescence, 24 h; Potency, µM (top dose mostly 9.22 µM), inactives show at the top dose activation, negative = inhibition, most hits filed as activators; 2.8% of 320,000 active; also: % of control where 0% means no effect; nearly all actives have a fitted effect of over 60% in size
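Luminescence from Amplite-detected luciferase (10 minutes, ambient) reports Rab9 promoter activation. Before that, stable Rab9-luciferase Huh7 cells (1500/well, reduced-serum OP-MEM I plus 10% FBS) were exposed to compound for 24 hours at 37C.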
FLuc modulator – counter-screen for miR-21 project: firefly luciferase inhibitors or activators. purified FLuc, Km substrates, luminescence inhibition. Potency, µM (highest dose often 57.5 µM), inactives show top-dose activity change, negative = inhibition, usual class: inhibitors. 6.9% of 360,000 active;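 also: plate controls were vehicle for no effect and reference inhibitor for full effect; nearly all actives have a fitted effect of over 55% in size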
Target sequence (P08659 whole entry, looked up): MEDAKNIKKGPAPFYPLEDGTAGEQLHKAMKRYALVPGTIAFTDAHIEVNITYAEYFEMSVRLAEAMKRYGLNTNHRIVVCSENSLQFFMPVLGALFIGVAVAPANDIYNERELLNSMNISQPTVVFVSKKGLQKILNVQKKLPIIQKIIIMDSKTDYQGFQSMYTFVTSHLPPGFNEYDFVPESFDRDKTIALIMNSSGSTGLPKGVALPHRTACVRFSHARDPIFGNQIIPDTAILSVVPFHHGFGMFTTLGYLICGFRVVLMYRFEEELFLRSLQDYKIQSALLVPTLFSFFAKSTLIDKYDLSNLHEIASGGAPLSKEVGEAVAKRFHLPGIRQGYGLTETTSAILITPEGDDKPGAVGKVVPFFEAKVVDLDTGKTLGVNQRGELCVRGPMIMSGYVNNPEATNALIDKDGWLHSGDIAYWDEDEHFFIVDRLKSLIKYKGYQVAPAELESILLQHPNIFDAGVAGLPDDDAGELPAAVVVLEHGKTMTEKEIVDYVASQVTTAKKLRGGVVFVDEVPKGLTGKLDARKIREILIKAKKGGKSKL
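Purified P. pyralis luciferase (10nM final) with 10uM D-luciferin and 10uM ATP (Km levels) in 50mM Tris acetate pH 7.5, 10mM Mg acetate, 0.01% Tween-20, 0.05% BSA; qHTS 6-point titration, ~60 µM downward; luminescence read.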
NPC1 prom act – activates the NPC1 promoter. Huh7 NPC1 promoter luciferase reporter, 24 h. Potency, µM (titrated, usually from 9.22 µM), without a hit: at the highest dose activation, actives largely listed as activators. 2.4% of 320,000 active. AID 485313; also: % of control where 0% means no effect; nearly all actives have a fitted effect of over 60% in size
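Stable NPC1-promoter luciferase Huh7 line; cpd (DMSO) 24 h, 37 °C, 5% CO2; Amplite luciferase reagent 10 min RT; luminescence readout. qHTS format.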
SMN2 splice up – enhancers of SMN2 splice variant expression; HEK293 SMN2-luciferase splicing reporter, luminescence, 30-36 h; Potency, µM (top dose mostly 46.1 µM), for inactives: at the top dose activity change, positive = activation, actives largely listed as activators; 2.8% of 210,000 active; AID 1458; also: % of control where 0% means no effect; nearly all actives have a fitted effect of over 55% in size
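HEK293 cells carry an SMN2 minigene-luciferase reporter in which exon 7 inclusion puts luciferase in frame. Cells were seeded at 2000 cells/well, attached for 10-12 hours, then exposed to compounds for 30-36 hours at 37C before ONE-Glo luminescence.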
ELG1 repair inh – blocks ELG1-dependent DNA repair in HEK293T cells; HEK293T ELG1-luciferase reporter, luminescence, 16 h; DNA damage induced by 5-fluorouridine; Potency, µM (top dose mostly 46.1 µM), inactives show at the top dose activity change, negative = inhibition, actives largely listed as inhibitors; 2.3% of 330,000 active; AID 504467; also: % is scaled to controls: 0 for no effect and ±100 for the full control effect; nearly all actives have a fitted effect of over 55% in size
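DMSO vehicle served as the neutral condition. Each well held 2,000 cells given 5-fluorouridine plus compound; after 16 hr at 37 °C/5% CO2, ONE-Glo was added and luciferase measured 30 min later.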
* hit, by the source's call; ? = inconclusive; · = no result given; [ ] = remark or other dose. Sampled rows, rich in hits. Any-hit rate of the full collection: about 9.2%. Calls follow the shape of the dose curve; as a rule, active = well fitted curve in the direction sought with a large enough effect; inconclusive = small, poorly fitted or top-dose-only effect, or another doubt; inactive = no such curve, though single readings can be large; an effect the other way counts as inactive or inconclusive. Potency is read from the fitted curve at half-maximal effect.

SMILES	ELG1 genotox	Rab9 prom act	FLuc modulator	NPC1 prom act	SMN2 splice up	ELG1 repair inh
O=C(OCC(=O)N1CCc2ccccc21)c1ccccc1[N+](=O)[O-]	?	0.631µM*	0.151µM*	0.794µM*	·	?
c1ccc(-c2csc(Nc3cccnc3)n2)cc1	?	2.82µM*	10.7µM*	?	·	?
CC(=O)c1cccc(NC(=O)c2cc3ccccn3n2)c1	18.4µM*	3.98µM*	3.38µM*	1.78µM*	24.1%	?
COc1cc(-c2nn3c(-c4ccccc4)nnc3s2)cc(OC)c1OC	-3.0%	-2.7%	5.6%	13.7%	-3.3%	?
NC(=O)c1c(NC(=O)c2cnccn2)sc2c1CCCC2	?	2µM*	2.69µM*	?	?	?
CCOc1ccc(NC(=O)CCC(=O)c2ccc(F)cc2)cc1	5.0%	-0.8%	0.0%	3.1%	·	-3.4%
Cc1ccc(CNS(=O)(=O)c2c(C)nc3sc(C)cn3c2=O)cc1	·	·	-4.0%	·	·	·
CN(C)c1ccnc2sc(C(=O)c3ccc(Br)cc3)c(N)c12	-2.0%	?	?	?	22.4µM*	?
COc1ccc(-c2cc(C(=O)NNC(=O)c3csc(N4CCOCC4)n3)c3ccccc3n2)cc1OC	-25.8%	4.8%	9.53µM*	-0.2%	·	?
CN(C)c1ccc(/C=C/C(=O)c2cccc(Br)c2)cc1	2.1%	25.8%	3.01µM*	23.2%	-1.0%	15.5%
COCCCNC(=O)CCCn1c(SCC(=O)c2ccc(Br)cc2)nc2c(sc3ccccc32)c1=O	·	·	-17.8%	·	7.0%	·
O=C1C=CC(=Nc2cccc3c(N=C4C=CC(=O)O4)cccc23)O1	·	·	·	·	-3.1%[9.22 µM]	·
O=C(COc1ccccc1)Nc1nccs1	?	3.55µM*	10.7µM*	1µM*	5.01µM*	?
Cc1ccc(SCC(=O)O/N=C(\N)c2cccnc2)cc1	?	-0.4%	-16.8%	-3.5%	·	?
N#Cc1ccccc1S(=O)(=O)N1CCN(c2nc(-c3cccnc3)nc3ccccc23)CC1	-5.8%	-9.0%	-0.6%	-2.7%	·	?
Cc1ccc(C(=O)NCCn2ccc3ccccc32)cc1[N+](=O)[O-]	-3.2%	21.0%	-18.3%	20.8%	?	-0.1%
O=C(Cc1ccc(F)cc1)N1CCOCC1	-1.5%	7.0%	2.2%	-5.5%	·	5.0%
O=C(C1CC(=O)N(C2CCCC2)C1)N1CCN(c2cccc(Cl)c2)CC1 (stereo not given)	-13.5%	5.8%	2.3%	1.0%	·	9.3%
CCOC(=O)c1cc2c(=O)n3ccccc3nc2n(C(C)C)c1=NC(=O)c1c(-c2c(F)cccc2Cl)noc1C	-12.9%	-1.7%	-4.2%	-14.0%	-3.1%	5.8µM*
Cc1nc(C)c(-c2ccc(SCC(=O)Nc3cccc(F)c3)nn2)s1	-17.3%	-13.8%	?	-11.1%	·	?
Cc1ccc(S(=O)(=O)NCC2CCC(C(=O)NCc3ccc(F)cc3)CC2)cc1 (stereo not given)	·	·	-1.8%	·	·	·
CCc1ccccc1NC(=O)Nc1nnc(N(CC)c2ccccc2)s1	·	·	-12.1%	·	·	·
C/C(=N\NC(=O)c1ccccc1)c1ccc(NC(=O)c2cccs2)cc1	?	?	?	28.1%	·	?
COc1ccc(Cl)cc1C(=O)Nc1ccc2nc3n(c(=O)c2c1)CCCC3	-1.9%	6.0%	-13.5%	-0.9%	·	-4.6%
COc1ccc(-c2csc(NC(=S)NC(=O)c3cccs3)n2)cc1OC	-8.8%	-5.2%	?	-3.2%	-7.8%	20.6µM*
SMILES	ELG1 genotox	Rab9 prom act	FLuc modulator	NPC1 prom act	SMN2 splice up	ELG1 repair inh
O=C(Nc1nc2c(F)c(F)c(F)cc2s1)c1ccco1	?	2.51µM*	6.01µM*	2.24µM*	·	?
CSc1ccc(/C=C(\C#N)C(=O)NC2CCCCC2)cc1	1.1%	-3.5%	3.0%	-2.4%	-6.7%[1.84 µM]	?
Cc1noc(C)c1C(=O)Nc1ccc2ccccc2c1	?	0.7%	?	2.0%	·	?
CC1(C)CC(=O)C2=C(C1)Nc1cc(Cl)ccc1S2	-4.6%	-7.1%	-9.4%	-2.2%	·	23.1µM*
COC(=O)c1cc(CSc2nc3ccccc3[nH]2)oc1C	9.2µM*	?	7.57µM*	?	-44.9%	?
O=C(Nc1ccc2c(c1)OCO2)N1CCN(c2ccc(F)cc2)CC1	12.5%	?	23.9µM*	?	22.2%	?
CCOc1cnc(-c2ccc(Cl)cc2)o1	8.8%	14.7%	21.3µM*	0.3%	16.2%	?
CCc1ccc(Nc2nnc(SC(C)C(=O)NC3CC3)s2)cc1 (stereo not given)	-1.7%	·	·	·	·	?
COc1ccccc1/C=C/C(=O)c1ccc(NC(C)=O)cc1	-0.8%	-0.5%	15.1µM*	7.9%	·	?
O=C(NC1CCCCCC1)C(=S)NC1CCCCC1	?	-4.1%	5.36µM*	2.51µM*	-36.2%	?
Cc1c(C(=O)N2CCCC(C(F)(F)F)C2)oc2ccccc12 (stereo not given)	2.5%	3.3%	?	0.0%	·	?
COc1ccc(-c2csc(NC(=O)c3cccc(N4C(=O)CCC4=O)c3)n2)cc1C	-6.4%	0.1%	10.7µM*	1.4%	·	-1.2%
O=C(NC(Cc1ccccc1)C(=O)O)/C(=C/c1ccc([N+](=O)[O-])cc1)NC(=O)c1ccccc1Br (stereo not given)	0.0%	-0.8%	-19.2%	-2.4%	-9.6%	-6.4%
CNC(=O)C1(C)C=CCN1C(=O)c1ccccc1 (stereo not given)	1.2%	0.3%	0.8%	1.1%	0.0%	25.0%
NC(=O)COc1ccc2cc(-c3ccccc3)c(=O)oc2c1	?	14.1%	?	29.0%	·	?
Cn1c(=O)c2c(ncn2CC(=O)OCC(=O)Nc2cc(Cl)ccc2C#N)n(C)c1=O	-0.2%	·	·	·	·	2.4%
Cc1ccc(C2N3CC4(C)CN2CC(c2ccccc2)(C3)C4=O)cc1 (stereo not given)	·	·	5.4%	·	5.3%	·
OCC(CO)(CBr)CBr	·	·	·	·	-9.0%	·
COc1ccccc1-c1cc(C(=O)Nc2cc(OC)c(OC)c(OC)c2)no1	·	·	-19.2%	·	-31.8%	·
Cc1cc(C2=NNC(=Nc3ccc(S(=O)(=O)N4CCOCC4)cc3)SC2)c(C)n1C	0.3%	-3.0%	-17.4%	1.5%	·	0.0%
CN(C)/C=N/c1nc(-c2ccc3ccccc3c2)cs1	?	0.355µM*	4.78µM*	0.501µM*	·	?
O=C(Nc1cccc(-c2cn3cccnc3n2)c1)Nc1ccccc1F	-12.4%	?	13.5µM*	-4.3%	-7.9%	?
CC(=O)n1cc(/C=N/NC(=O)c2ccccc2O)c2ccccc21	11.5%	?	9.53µM*	27.8%	·	29.4%
